# HP1b chromo inh – HP1-beta chromodomain-methylated histone interaction inhibition | P83916 | AlphaScreen HP1-beta / biotin-H3K9me3 peptide binding | Potency, µM (doses to about 114 µM), inactives show top-dose activity change, negative = inhibition, hits mostly inhibitors | 390,000 compounds, 0.56% hits | AID 540317; further: nearly all actives have a fitted effect of over 70% in size
#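 AlphaScreen: HP1-beta (50 nM) preformed 30 min with biotin-H3(1-18)K9me3 peptide (50 nM) in PBS pH 7.4, 0.01% Tween-20. Compound added for 30 min at RT, then streptavidin donor/nickel chelate acceptor beads (10 ug/mL) for 30 min.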
# L3MBTL1 inh – L3MBTL1 (human) inhibition | Q9Y468 | Potency, µM (titrated, usually from 57.1 µM), inactives show at the top dose activity, negative = inhibition, usual class: inhibitors | AlphaScreen L3MBTL1–H3K9me1 peptide binding | 230,000 compounds, 0.66% hits; further: on the % scale 0 is the no-effect control and ±100 the full control effect; nearly all actives have a fitted effect of over 60% in size
#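 L3MBTL1 50 nM + b-AHA-H3(1-15)K9me1 75 nM, 30 min RT; compound added, 30 min RT; streptavidin donor/Ni-chelate acceptor beads 10 ug/mL each final, 30 min RT dark; AlphaScreen read.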
# G9a block – inhibitors of human histone lysine methyltransferase G9a. Potency, µM (series often up to 102 µM), for the others: at the top dose activity, negative = inhibition, most hits filed as inhibitors. 350,000 compounds, 8.8% hits. Q96KQ7. G9a H3K9 monomethylation, AlphaScreen, 2 h; further: on the % scale 0 is the no-effect control and ±100 the full control effect; nearly all actives have a fitted effect of over 75% in size
#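 G9a (20 nM) was preincubated 15 min with compound, then reacted 2 h at room temperature with 500 nM biotin-H3K9 peptide and 20 µM SAM. Monomethyl-H3K9 detected by AlphaScreen using anti-H3K9me1 antibody.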
# BAZ2B inh – BAZ2B (human) inhibition. AlphaScreen BAZ2B-H3K14Ac peptide displacement. Potency, µM (doses to about 114 µM), inactives show top-dose activity change, negative = inhibition, hits mostly inhibitors. 360,000 compounds, 4.4% hits; further: on the % scale 0 is the no-effect control and ±100 the full control effect; nearly all actives have a fitted effect of over 60% in size
#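 In this displacement format the biotinylated H3(5-23) peptide acetylated at Lys14 serves as ligand at 50 nM, with BAZ2B at 50 nM in PBS pH 7.4 containing 0.01% Tween-20. Donor and acceptor beads are 10 ug/mL final.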
# Sfp PPTase inh – blocks B. subtilis Sfp PPTase activity | Potency, µM, for inactives: largest response in the series, negative = inhibition, usual class: inhibitors | Q9F4F7 | Biochemical Sfp PPTase activity, qHTS | 310,000 compounds, 3.5% hits | AID 1490;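 further: the enzyme is Sfp with the accession as filed and its product quenches rhodamine fluorescence; 0% = enzyme reaction without inhibitor and -100% = no enzyme wells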
#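 Reaction rates are the 30-min fluorescence difference (ex 525, em 598 nm) in wells containing 15 nM Sfp, 5 uM rhodamine-CoA and 12.5 uM BHQ-2-YbbR at pH 7.6 with 10 mM MgCl2.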
# JMJD2A Tudor – JMJD2A Tudor domain (human) inhibition; O75164; AlphaScreen JMJD2A-Tudor / H3K4me3 peptide binding; Potency, µM (titrated, usually from 114 µM), for inactives: at the top dose activity change, negative = inhibition, actives largely listed as inhibitors; 390,000 compounds, 4.4% hits; AID 504339; further: on the % scale 0 is the no-effect control and ±100 the full control effect; nearly all actives have a fitted effect of over 50% in size
# Target sequence (O75164 whole entry, looked up, the tested form may be a part): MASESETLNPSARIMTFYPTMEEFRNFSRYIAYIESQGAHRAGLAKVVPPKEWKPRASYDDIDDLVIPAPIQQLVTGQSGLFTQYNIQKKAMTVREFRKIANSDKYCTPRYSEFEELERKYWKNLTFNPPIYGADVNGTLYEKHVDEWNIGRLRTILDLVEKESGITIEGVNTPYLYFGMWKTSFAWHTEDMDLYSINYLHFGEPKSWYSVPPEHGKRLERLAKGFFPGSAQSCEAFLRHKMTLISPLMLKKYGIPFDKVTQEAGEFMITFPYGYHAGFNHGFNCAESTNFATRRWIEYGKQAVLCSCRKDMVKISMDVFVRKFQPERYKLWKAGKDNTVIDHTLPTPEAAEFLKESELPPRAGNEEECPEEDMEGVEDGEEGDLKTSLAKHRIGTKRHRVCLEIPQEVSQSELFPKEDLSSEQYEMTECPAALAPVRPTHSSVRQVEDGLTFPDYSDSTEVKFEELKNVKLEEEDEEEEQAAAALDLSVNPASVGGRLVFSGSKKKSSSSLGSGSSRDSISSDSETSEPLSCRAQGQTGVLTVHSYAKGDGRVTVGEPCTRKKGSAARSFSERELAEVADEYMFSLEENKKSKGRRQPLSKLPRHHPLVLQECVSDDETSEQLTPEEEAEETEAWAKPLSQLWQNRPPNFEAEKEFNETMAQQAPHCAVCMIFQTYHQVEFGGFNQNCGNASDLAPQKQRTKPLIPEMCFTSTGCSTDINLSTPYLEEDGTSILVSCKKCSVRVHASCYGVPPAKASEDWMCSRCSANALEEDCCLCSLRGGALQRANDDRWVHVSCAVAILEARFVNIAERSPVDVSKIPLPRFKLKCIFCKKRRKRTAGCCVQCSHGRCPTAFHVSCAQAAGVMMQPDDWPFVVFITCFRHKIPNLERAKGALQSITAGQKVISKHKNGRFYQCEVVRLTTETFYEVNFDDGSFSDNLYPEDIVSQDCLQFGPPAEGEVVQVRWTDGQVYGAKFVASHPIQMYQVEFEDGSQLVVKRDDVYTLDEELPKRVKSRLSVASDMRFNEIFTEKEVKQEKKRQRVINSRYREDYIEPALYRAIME
# * marks the source's active call; other numbers are inactive results; ? = inconclusive; / = no result shown; [ ] = another dose, or the depositor's remark. Shown are actives, neighbours in structure and some others; about 12% of the full set was active somewhere. The call rests on the fitted dose curve; in most records, active means well fitted curve in the direction sought with a large enough effect; inconclusive means small, poorly fitted or top-dose-only effect, or another doubt; inactive means no such curve, though single readings can be large; an effect the other way counts as inactive or inconclusive. Potency means the concentration at half of the fitted maximal effect.
SMILES,HP1b chromo inh,L3MBTL1 inh,G9a block,BAZ2B inh,Sfp PPTase inh,JMJD2A Tudor
Cc1cc(-c2csc(N)n2)c(C)n1CCC(C)C,-31%,/,10µM*,?,50µM*,50µM*
Cc1ccc(NC(=O)Cn2c(=O)n(CCC(=O)NCc3ccccc3Cl)c(=O)c3ccccc32)cc1,75%,/,5%[59 µM],?,/,-16%
CC1CC2=C(NC(=S)NC2c2cccc(F)c2)/C(=C/c2cccc(F)c2)C1 (stereo not drawn),?,-28%,32µM*,?,-4%,?
Cc1cccc2c(N=Nc3ccccc3)c(O)[nH]c12,7%,/,40µM*,3%,7%,-10%
COc1ccc(CCNc2ncnc3c2c(-c2ccccc2)cn3-c2ccc(Cl)cc2)cc1OC,?,/,?,-36%,/,?
CN(N)C(=S)NCc1ccccc1,62%,3%,-2%[2.33 µM],6%,-17%,-15%
CCN(CC)CCOC(=O)c1ccc(NC(=O)CCCN2C(=O)S/C(=C/c3ccc(OC)cc3)C2=S)cc1,?,/,40µM*,?,-21%,?
COc1ccc(C(=O)NNC2=NS(=O)(=O)c3ccccc32)cc1OC,24%,/,8%,?,15%,-4%
COc1ccc(Cl)cc1S(=O)(=O)N1CCN(S(=O)(=O)c2ccc3c(c2)OCCO3)CC1,/,/,/,/,/,-18%
O=C(CN1CCc2ccccc21)NC(=O)NCc1ccccc1,-11%,-14%,32µM*,/,12%,-9%[11.4 µM]
O=c1c(-c2ccc(Cl)cc2)[n+]([O-])c2ccccc2n1O,-8%,-4%,11µM*,?,-19%,25µM*
NC(=S)NNc1ccc(Cl)c(Cl)c1,-13%,/,13µM*,?,3.2µM*,?
O=C(CSc1cccc[n+]1[O-])c1ccccc1Br,12%,0%,0.5µM*,-28%,9%,-10%
C#CCSc1nccc(-c2nn(-c3ccc(C)cc3)ccc2=O)n1,?,/,-38%[12.7 µM],-2%,79µM*,79µM*
COC(=O)Cn1c(=O)oc2ccc(C)cc21,-14%,1%,-30%,0%,8%,32µM*
CCn1c(SCC(=O)Nc2ccccc2C(=O)OC)nc2c1c(=O)n(C)c(=O)n2C,/,-3%,28µM*,2%,14%,/
COc1cccc(NC(=O)C2C3C=CC(O3)C2C(=O)O)c1 (stereo not drawn),41%,-3%,/,-37%,-9%,-5%
NS(=O)(=O)c1ccc(CNC(=O)CNC(=O)c2ccc(F)cc2)cc1,17%,/,27%,-26%,9%,-12%
O=C(/C=C/c1ccccc1)Oc1cccc2cccnc12,58%,-1%,/,45µM*,?,-3%
O=C(Oc1ccccc1)N1CCC2(CC1)CN(c1ncccn1)C2,/,/,32%[12.7 µM],/,2%,/
CN(C)CCOc1nc(-c2ccccc2)nc2c1oc1ccccc12,-18%,-2%,?,-13%,-22%,?
COc1ccc(Br)cc1CNCCSc1nnnn1C,8%,5%,56µM*,-7%,7%,-25%
O=C(O)c1ccccc1SC1=NS(=O)(=O)c2ccccc21,/,/,/,/,/,-15%
Cc1cccc(N2C(=O)C(O)=C(C(=O)c3cccs3)C2c2ccccc2)n1 (stereo not drawn),47%,4%,-49%,-16%,24%,-6%
Cc1ccc(OCC(=O)NNC(=O)CSC(=S)N2CCCC2)cc1,30%,-8%,45µM*,-4%,/,-16%
SMILES,HP1b chromo inh,L3MBTL1 inh,G9a block,BAZ2B inh,Sfp PPTase inh,JMJD2A Tudor
O=C(c1ccc2c(c1)N(Cc1ccc(F)cc1)C(=O)c1ccccc1S2(=O)=O)N1CCCCCC1,16%,/,-29%[59 µM],-12%,/,-20%
Cc1ccccc1CNC(=O)c1cnc2sc(N3CCOCC3)nn2c1=O,11%,/,4%[59 µM],-4%,/,0%
COc1cc(C#Cc2c(-c3cncn3C)n(C)c3ccc(-c4ccc(OC)nc4)cc23)cc(OC)c1,-11%,?,-2%[0.501 µM],40µM*,/,14µM*
CCOc1ccc(S(=O)(=O)NCC(c2ccc3c(c2)OCO3)N2CCN(C)CC2)cc1 (stereo not drawn),4%,-14%,-21%[0.501 µM],-13%,/,-21%
O=C(CN1CCCCC1)N/N=C/c1ccc(Cl)cc1,43%,-12%,27%,?,2%,-7%
Cn1c(=O)cc(SCC(=O)N2CCN(c3ccc(F)cc3)CC2)c2ccc(Cl)cc21,34%,/,-1%[59 µM],/,/,-13%
COc1cccc(C2C(C(=O)c3ccc(C)o3)=C(O)C(=O)N2c2cc(C)on2)c1 (stereo not drawn),12%,/,45µM*,?,-1%,-12%
COC(=O)C1=C(C(=O)OC)SC(=C2C(=S)C(C)(C)N(C(=O)C3CC3)c3ccccc32)S1,7.1µM*,/,1.6µM*,8.9µM*,-12%,6.3µM*
Cc1cc(=S)c2ccccc2[nH]1,11%,/,2µM*,?,56µM*,?
Cc1cc(S(=O)(=O)Nc2ccc(N3CCOCC3)cc2)ccc1Br,0%,/,40µM*,?,8%,?
COC(=O)c1ccc(C2C(C(=O)c3cc4ccccc4o3)=C(O)C(=O)N2CCN2CCOCC2)cc1 (stereo not drawn),32%,/,?,-16%,14%,0%
Oc1ccc2ccccc2c1CNc1ccccn1,28%,/,8.9µM*,-13%,-5%,-18%
CCCn1c(=NC(=O)c2ccco2)c(C(=O)OCC)cc2c(=O)n3ccccc3nc21,27%,/,2%[12.7 µM],-5%,?,-15%
Cn1c(Cc2ccccc2)nnc1SCCC(=O)Nc1ccccc1,7%,/,7.9µM*,14%,-9%,-8%
Cc1cccc(NC(=O)N2CC(=O)Nc3sc4c(c3C2c2ccccc2)CCCC4)c1C (stereo not drawn),-7%,/,?,-13%,/,-18%
CSC1=C(C#N)C(c2ccc(Cl)cc2)C2=C(CC(C)(C)CC2=O)N1 (stereo not drawn),65%,4%,?,11%,-22%,1%
O=S(=O)(c1ccc(Cl)c(NC(=S)N/N=C/c2ccc(O)cc2)c1)N1CCOCC1,-23%,-16%,1.4µM*,-38%,12%,?
O=C(CCn1nnc2ccccc21)Nc1nnc(COc2ccccc2F)s1,24%,/,3%,?,-15%,-6%
CC(C)c1ccc(NC(=O)CCS(=O)(=O)c2cccc3nonc23)cc1,1%,/,-9%,-4%,1%,-16%
COC(=O)c1ccc(C2C(C(=O)c3cc4ccccc4o3)=C(O)C(=O)N2CCCN(C)C)cc1 (stereo not drawn),20%,-4%,?,?,17%,-33%

# Bioassay records as filed in PubChem.
